For ten compounds, growth inhibition results are on record in PubChem BioAssay (NCI).

The nature of test [1]: NCI Yeast Anticancer Drug Screen. Data for the rad50 strain (AID 155).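 Note: 0% = growth of vehicle-only cultures of the same strain.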 Conditions: S. cerevisiae rad50 strain growth inhibition, stronger effect = higher value. A digest of the protocol: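 Relative growth inhibition (compound vs vehicle) was measured in yeast with a defined repair-gene alteration.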
The nature of test [2]: NCI Yeast Anticancer Drug Screen. Data for the mec2-1 strain (AID 157). Conditions: S. cerevisiae mec2-1 strain, stronger effect = higher value. The method, boiled down:
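Each compound was tested on mec2-1 yeast, a strain altered in DNA damage repair or cell cycle control. Growth inhibition is reported relative to vehicle.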

The nature of test [3]: NCI Yeast Anticancer Drug Screen. Data for the sgs1 mgt1 strain (AID 161).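 Note: 0% = growth of cultures given vehicle only.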 Conditions: S. cerevisiae sgs1 mgt1 strain, stronger effect = higher value. A digest of the protocol:
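Genetically altered yeast, compound exposure, growth inhibition relative to vehicle.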

A short description of test [4]: NCI Yeast Anticancer Drug Screen. Data for the cln2 rad14 strain (AID 165).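 Note: 0% = growth equal to vehicle treated cultures.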 Conditions: S. cerevisiae cln2 rad14 strain, stronger effect = higher value. The method, boiled down: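 Test compounds were added to cln2 rad14 yeast cultures; inhibition of growth was then determined by comparison with vehicle treatment.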
Test [5] in a line: NCI Yeast Anticancer Drug Screen. Data for the bub3 strain (AID 167). The conditions noted are these: S. cerevisiae bub3 mutant strain, stronger effect = higher value. A digest of the protocol:
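Screening used yeast with an engineered genetic alteration affecting cell cycle control. Compound-exposed cultures were compared with vehicle cultures, and reduced growth was taken as inhibition.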

The nature of test [6]: NCI Yeast Anticancer Drug Screen. Data for the mlh1 rad18 strain (AID 175). Conditions: S. cerevisiae mlh1 rad18 strain growth inhibition, stronger effect = higher value. A digest of the protocol:
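Inhibition values reflect reduced growth of mutant yeast versus vehicle-treated controls following compound exposure; the mutations affect DNA damage repair.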

The mark [7] stands for this setting: at 5.0 µM (retest, dose inferred, filed as 0.5).
[8] abbreviates: at 50.0 µM (retest, dose inferred, filed as 5.0).

Compounds without any hit were thinned out: in the full panel of roughly 79,000, 15% have a hit. Unmarked numbers belong to inactive results. Activity calls are given as the source filed them. Cut-off read from the data, not from the text of the source: active = growth inhibition above about 70%; inactive = the rest.

As to `CC1=C(C(=O)Nc2cccc(C(F)(F)F)c2)C(c2ccccc2F)C(C(=O)Nc2cccc(C(F)(F)F)c2)=C(C)N1`, the growth inhibition is 46% in test [1] (setting [7]); 46% in test [1] (setting [8]); 78.4% (active) in test [1] (at 50.0 µM); 46% in test [2] (setting [7]); 46% in test [2] (setting [8]); 78.9% (active) in test [2] (at 50.0 µM). Further, the growth inhibition was 29% in test [3] (setting [7]); 29% in test [3] (setting [8]); 85.9% (active) in test [3] (at 50.0 µM); 21% in test [4] (setting [7]); 21% in test [4] (setting [8]); 85.7% (active) in test [4] (at 50.0 µM). The growth inhibition in test [5] (setting [7]) was 37%; in test [5] (setting [8]), 37%; in test [5] (at 50.0 µM), 85.2% (active); in test [6] (setting [7]), 47%; in test [6] (setting [8]), 47%; in test [6] (at 50.0 µM) it was 80.4% (active).

Regarding `c1ccc(Oc2ccc(Nc3c4ccccc4nc4ccccc34)cc2)cc1`, the growth inhibition is 85% (active) in test [1] (setting [7]); 57% in test [1] (setting [8]); 45.9% in test [1] (at 50.0 µM); 4% in test [2] (setting [7]); 70% (active) in test [2] (setting [8]); 30% in test [2] (at 50.0 µM). Further, the growth inhibition is 17% in test [3] (setting [7]); 84% (active) in test [3] (setting [8]); 76.2% (active) in test [3] (at 50.0 µM); 3% in test [4] (setting [7]); 62% in test [4] (setting [8]); 31.9% in test [4] (at 50.0 µM). The growth inhibition was -4% in test [5] (setting [7]); 81% (active) in test [5] (setting [8]); 28.6% in test [5] (at 50.0 µM); 13% in test [6] (setting [7]); 91% (active) in test [6] (setting [8]); 27.1% in test [6] (at 50.0 µM).

Take `CC1=NN(c2nc(N)nc(NS(=O)(=O)c3cc(C)c(Cl)cc3S)n2)C(C)(C)C1`: the growth inhibition is 29% in test [1] (setting [7]); 13% in test [1] (setting [8]); 9.1% in test [1] (at 50.0 µM); -1% in test [2] (setting [7]); -12% in test [2] (setting [8]); -9.55% in test [2] (at 50.0 µM). Moreover, the growth inhibition in test [3] (setting [7]) was -2%; in test [3] (setting [8]) it was 9%; in test [3] (at 50.0 µM), 35.9%; in test [4] (setting [7]), 4%; in test [4] (setting [8]), 10%; in test [4] (at 50.0 µM) it was 46.2%. The growth inhibition in test [5] (setting [7]) is 11%; in test [5] (setting [8]), -17%; in test [5] (at 50.0 µM) it was 9.85%; in test [6] (setting [7]) it was -3%; in test [6] (setting [8]), 4%; in test [6] (at 50.0 µM), 20%.

Regarding `Clc1ccc(CN2COc3c(ccc4ccccc34)C2)cc1`, the growth inhibition in test [1] (setting [7]) was 10%; in test [1] (setting [8]), 78% (active); in test [1] (at 50.0 µM), 88.8% (active); in test [2] (setting [7]), 3%; in test [2] (setting [8]), 43%; in test [2] (at 50.0 µM), 59.8%. In addition, the growth inhibition was 13% in test [3] (setting [7]); 97% (active) in test [3] (setting [8]); 83.2% (active) in test [3] (at 50.0 µM); 0% in test [4] (setting [7]); 85% (active) in test [4] (setting [8]); 61.1% in test [4] (at 50.0 µM). In addition, the growth inhibition in test [5] (setting [7]) was -4%; in test [5] (setting [8]), 96% (active); in test [5] (at 50.0 µM), 89.9% (active); in test [6] (setting [7]), 1%; in test [6] (setting [8]), 96% (active); in test [6] (at 50.0 µM), 59%.

Take `Oc1ccc(/C=N/NC(=S)NC2CC3CC2C2C=CCC32)c(O)c1` (stereo not given): the growth inhibition in test [1] (setting [7]) is 46%; in test [1] (setting [8]) it was 96% (active); in test [1] (at 50.0 µM), 87.8% (active); in test [2] (setting [7]), 33%; in test [2] (setting [8]), 97% (active); in test [2] (at 50.0 µM), 90.8% (active). The growth inhibition in test [3] (setting [7]) was 49%; in test [3] (setting [8]) it was 98% (active); in test [3] (at 50.0 µM) it was 92.5% (active); in test [4] (setting [7]), 26%; in test [4] (setting [8]), 98% (active); in test [4] (at 50.0 µM), 89.3% (active). For the same compound, the growth inhibition in test [5] (setting [7]) was 28%; in test [5] (setting [8]), 52%; in test [5] (at 50.0 µM), 90.3% (active); in test [6] (setting [7]), 65%; in test [6] (setting [8]) it was 96% (active); in test [6] (at 50.0 µM), 90% (active).

Take `CCOC(=O)/C=C\c1c(Cl)n(-c2ccccc2)c(=O)n(-c2ccccc2)c1=O`: the growth inhibition in test [1] (setting [7]) is 31%; in test [1] (setting [8]), 98% (active); in test [1] (at 50.0 µM), 87.7% (active); in test [2] (setting [7]) it was 24%; in test [2] (setting [8]) it was 99% (active); in test [2] (at 50.0 µM) it was 90.5% (active). Also, the growth inhibition in test [3] (setting [7]) was 23%; in test [3] (setting [8]), 99% (active); in test [3] (at 50.0 µM) it was 89.8% (active); in test [4] (setting [7]) it was 26%; in test [4] (setting [8]) it was 99% (active); in test [4] (at 50.0 µM), 90.3% (active). The growth inhibition was 31% in test [5] (setting [7]); 99% (active) in test [5] (setting [8]); 85.6% (active) in test [5] (at 50.0 µM); 27% in test [6] (setting [7]); 98% (active) in test [6] (setting [8]); 92.3% (active) in test [6] (at 50.0 µM).

On to `CCc1cccc(C(C)(C)C)c1NC(=S)/N=C/C(C(=O)c1ccccc1)=C(\O)c1ccccc1`, for which the growth inhibition in test [1] (setting [7]) is -4%; in test [1] (setting [8]) it was 70% (active); in test [1] (at 50.0 µM), 77.2% (active); in test [2] (setting [7]), -11%; in test [2] (setting [8]) it was 66%; in test [2] (at 50.0 µM), 55.3%. In addition, the growth inhibition in test [3] (setting [7]) is -10%; in test [3] (setting [8]), 43%; in test [3] (at 50.0 µM) it was 68.9%; in test [4] (setting [7]), -13%; in test [4] (setting [8]), 45%; in test [4] (at 50.0 µM), 48.1%. For the same compound, the growth inhibition in test [5] (setting [7]) is -12%; in test [5] (setting [8]), 48%; in test [5] (at 50.0 µM), 80.3% (active); in test [6] (setting [7]), -4%; in test [6] (setting [8]), 65%; in test [6] (at 50.0 µM) it was 75.6% (active).

With `O=c1c2cc3c(cc2c2cccc4c2n1CCC4)OCO3`, the growth inhibition in test [1] (setting [7]) was -1%; in test [1] (setting [8]), 44%; in test [1] (at 50.0 µM) it was 71.2% (active); in test [2] (setting [7]), 0%; in test [2] (setting [8]), 12%; in test [2] (at 50.0 µM), 23.4%. Further, the growth inhibition is -4% in test [3] (setting [7]); 13% in test [3] (setting [8]); 25.4% in test [3] (at 50.0 µM); -3% in test [4] (setting [7]); 6% in test [4] (setting [8]); 42.4% in test [4] (at 50.0 µM). The growth inhibition in test [5] (setting [7]) is 2%; in test [5] (setting [8]) it was 31%; in test [5] (at 50.0 µM), 20.4%; in test [6] (setting [7]), -2%; in test [6] (setting [8]) it was 15%; in test [6] (at 50.0 µM), 53.7%.

On to `Clc1ccc(SSN2CCCCC2)cc1`, for which the growth inhibition was 2% in test [1] (setting [7]); 65% in test [1] (setting [8]); 89% (active) in test [1] (at 50.0 µM); -1% in test [2] (setting [7]); 45% in test [2] (setting [8]); 80.3% (active) in test [2] (at 50.0 µM). Also, the growth inhibition in test [3] (setting [7]) is 2%; in test [3] (setting [8]), 82% (active); in test [3] (at 50.0 µM), 87.8% (active); in test [4] (setting [7]) it was 6%; in test [4] (setting [8]), 17%; in test [4] (at 50.0 µM) it was 7.1%. For the same compound, the growth inhibition is -1% in test [5] (setting [7]); 70% (active) in test [5] (setting [8]); 77.7% (active) in test [5] (at 50.0 µM); 3% in test [6] (setting [7]); 84% (active) in test [6] (setting [8]); 88.4% (active) in test [6] (at 50.0 µM).

Regarding `CSc1cc(-c2cc3ccccc3o2)oc(=O)c1C#N`, the growth inhibition was 6% in test [1] (setting [7]); -8% in test [1] (setting [8]); -1.6% in test [1] (at 50.0 µM); -1% in test [2] (setting [7]); -10% in test [2] (setting [8]); -6.6% in test [2] (at 50.0 µM). For the same compound, the growth inhibition in test [3] (setting [7]) is 3%; in test [3] (setting [8]) it was -11%; in test [3] (at 50.0 µM), -24.4%; in test [4] (setting [7]), -9%; in test [4] (setting [8]), -6%; in test [4] (at 50.0 µM), -4.5%. In addition, the growth inhibition in test [5] (setting [7]) is -5%; in test [5] (setting [8]), -8%; in test [5] (at 50.0 µM), 40.1%; in test [6] (setting [7]), -4%; in test [6] (setting [8]), -11%; in test [6] (at 50.0 µM) it was -23.9%.
